# Pol kappa inh = DNA polymerase kappa (human) inhibition; Potency, µM (top dose mostly 107 µM), for the others: at the highest dose activity, negative = inhibition, usual class: inhibitors; purified Pol kappa, fluorescent DNA synthesis assay, 10 min; hit rate 0.53% among 400,000; note: % is set by controls: 0 for no effect and ±100 for the full control effect
#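 10 nM Pol kappa preincubated 15 min at room temperature with compounds, then reaction started with substrate at 50 nM final. Fluorescence read kinetically at 0 and 10 min; buffer-only wells served as negative control.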
# POLI inh = inhibitors of human DNA polymerase iota; Q9UNA4; Pol iota fluorescent replication assay, 10 min; Potency, µM (top dose mostly 115 µM), for the others: top-dose activity, negative = inhibition, hits mostly inhibitors; hit rate 1% among 390,000
# Target sequence (Q9UNA4 whole entry, looked up): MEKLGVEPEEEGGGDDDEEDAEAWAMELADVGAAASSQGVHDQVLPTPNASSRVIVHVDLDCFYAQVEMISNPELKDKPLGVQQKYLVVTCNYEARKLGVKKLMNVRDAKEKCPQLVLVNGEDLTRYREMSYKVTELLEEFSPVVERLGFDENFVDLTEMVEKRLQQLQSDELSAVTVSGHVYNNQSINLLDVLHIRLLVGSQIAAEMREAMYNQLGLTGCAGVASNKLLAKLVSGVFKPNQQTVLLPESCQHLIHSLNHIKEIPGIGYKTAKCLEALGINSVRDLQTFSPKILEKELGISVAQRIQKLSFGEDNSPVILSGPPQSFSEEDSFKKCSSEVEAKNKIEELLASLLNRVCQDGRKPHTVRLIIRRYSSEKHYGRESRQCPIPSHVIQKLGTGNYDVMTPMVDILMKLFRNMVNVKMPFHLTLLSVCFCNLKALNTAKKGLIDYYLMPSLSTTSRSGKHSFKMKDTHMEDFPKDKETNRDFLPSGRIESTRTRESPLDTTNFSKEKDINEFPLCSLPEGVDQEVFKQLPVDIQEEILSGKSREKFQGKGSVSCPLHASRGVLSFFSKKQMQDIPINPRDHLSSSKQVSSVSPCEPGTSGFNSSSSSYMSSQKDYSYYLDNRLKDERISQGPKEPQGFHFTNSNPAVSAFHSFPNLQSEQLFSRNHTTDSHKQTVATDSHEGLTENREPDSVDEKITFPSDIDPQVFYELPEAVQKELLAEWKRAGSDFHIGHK
#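 Pol iota at 10 nM preincubated 15 min with compounds at room temperature; reaction started with fluorescent substrate, 50 nM final. Fluorescence read kinetically at 0 and 10 min; buffer-only wells as negative control.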
# WRN helicase inh = inhibitors of human WRN helicase. Q14191. WRN helicase unwinding, fluorescent forked duplex, kinetic. Potency, µM (doses to about 114 µM), inactives show top-dose activity change, negative = inhibition, hits mostly inhibitors. hit rate 0.46% among 360,000; note: % is set by controls: 0 for no effect and ±100 for the full control effect; nearly all actives have a fitted effect of over 55% in size
#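 Kinetic red-fluorescence monitoring (525/598 nm) tracks WRN helicase activity after 100 nM fluorophore-quencher forked duplex and 2 mM ATP are added to 20 nM enzyme pretreated 15 min at room temperature with compound.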
# POLH inh = blocks human DNA polymerase eta activity. Potency, µM (series often up to 114 µM), inactives show at the top dose activity change, negative = inhibition, hits mostly inhibitors. recombinant Pol eta, fluorescent DNA replication assay. hit rate 1.2% among 390,000. Q9Y253. AID 588591; note: % is set by controls: 0 for no effect and ±100 for the full control effect
#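 Pol eta at 10 nM preincubated with compounds 15 min at room temperature; reaction started with fluorescent substrate (50 nM final) and read kinetically at 0 and 10 min.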
# Pol beta inh = inhibitors of human DNA polymerase beta; P06746; Pol beta primer extension/strand displacement, fluorescence kinetic; Potency, µM (titrated, usually from 114 µM), for the others: top-dose activity change, negative = inhibition, most hits filed as inhibitors; hit rate 1.3% among 340,000; AID 485314; note: % is set by controls: 0 for no effect and ±100 for the full control effect
#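 Kinetic readout of DNA synthesis with strand displacement by Pol beta. Compound and 10 nM enzyme sit 15 min at room temperature; 50 nM substrate starts the reaction, read immediately and at 10 min.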
# PGK validate = TbPGK inhibition, hit validation. shares compounds with Pol kappa inh. TbPGK coupled GAPDH assay, Kinase-Glo luminescence. Potency, µM (titrated, usually from 57.5 µM), for inactives: at the highest dose activity change, negative = inhibition, hits mostly inhibitors. hit rate 79% among 500; note: % is set by controls: 0 for no effect and ±100 for the full control effect; nearly all actives have a fitted effect of over 65% in size
# Pol iota confirm = Confirm cherry-picked inhibitors of human polymerase iota | shares compounds with Pol kappa inh | Pol iota primer extension, TAMRA/BHQ fluorescence | hit rate 77% among 1,500 | Potency, µM, hits mostly inhibitors
# * = called active by the depositor; ? = inconclusive; . = not tested or not shown; [ ] = remark or other dose. Most compounds without a hit are left out; they make up all but 2.3% or so of the library. Calls come from the whole dose curve; as a rule, active = well fitted curve in the direction sought with a large enough effect; inconclusive = small, poorly fitted or top-dose-only effect, or another doubt; inactive = no such curve, though single readings can be large; an effect the other way counts as inactive or inconclusive. Potency is the fitted concentration of half-maximal effect.
SMILES,Pol kappa inh,POLI inh,WRN helicase inh,POLH inh,Pol beta inh,PGK validate,others
Cc1sc2nc3c(SC(C)C(=O)O)cc(C(=O)c4ccccc4O)cn3c(=O)c2c1C (centres undefined),-25%,?,?,?,?,.,
CCCCCCCCCC[n+]1ccc(/C=C/c2c(C)[nH]c3ccccc23)c2ccccc21,?,59%,.,.,.,.,
COc1ccccc1C(=O)Nc1nc2ccccc2[nH]1,-2%,3%,8%,-18%,24%,5.8µM*,
CSc1ccc(C=NNc2ccc(S(=O)(=O)Nc3ccccc3C(=O)O)cc2[N+](=O)[O-])cc1,?,25µM*,?,?,.,4.1µM*,
COc1ccc(NS(=O)(=O)c2ccc3c(c2)CCCN3C(C)=O)cc1,7%,-16%,-5%,-3%,18%,.,
CCN(CC)c1ccc(C(=C2C=CC(=[N+](CC)CC)C=C2)c2ccc(N(CC)CC)cc2)cc1,6%,2%,-13%,-17%,.,16µM*,
CC(C)(C)OC(=O)N(c1cccc2cccnc12)S(=O)(=O)c1ccccc1Br,-5%,47%,.,.,.,.,
N=C(N)SCc1ccccn1,-3%,13%,-16%,-6%,0%,.,
N=C1C(c2nc(-c3cccc([N+](=O)[O-])c3)cs2)=C(O)CN1NC(=O)c1ccco1,?,50µM*,?,50µM*,0%,.,Pol iota confirm=?
CCOC(=O)c1c(S(=O)(=O)N2CCCC(C(=O)N3CCN(c4cccc(C)c4C)CC3)C2)c(C)n(C)c1C (centres undefined),-8%[60.1 µM],-2%,.,-8%,?,.,
CN(C)c1ccc(N/C=C/C(=O)c2ccco2)cc1,-7%,?,-8%,-15%,?,10µM*,
CC(C)N1CCc2c(sc(NC(=O)C3CC3)c2-c2nc3ccccc3s2)C1,.,.,.,.,.,.,Pol iota confirm=42*
COc1ccc(-c2cc3nc(C)cc(N)n3n2)cc1,-7%,41%,-29%,-20%,0%,9.2µM*,
O=C(CCc1ccc(S(=O)(=O)N2CCOCC2)cc1)N/N=C/c1ccc(O)c(O)c1O,8.9µM*,2.8µM*,79µM*,?,13µM*,.,Pol iota confirm=?
COc1cc2c(ccc3cc(OC)c(OC)c(O)c32)cc1O,7.9µM*,?,18µM*,3.2µM*,1.4µM*,1.5µM*,
Fc1ccccc1Nc1nc2ccccc2o1,-6%,9%,5%,0%,0%,18µM*,
COc1cc(-c2oc3cc(O)cc(O)c3c(=O)c2O[C@@H]2O[C@H](COC3O[C@@H](C)[C@H](O)[C@@H](O)[C@H]3O)[C@@H](O)[C@H](O)[C@H]2O)ccc1O (some centres undefined),-16%,?,-2%,-8%,.,.,
CCN(C)c1ccc(/C=C/c2ccnc3ccccc23)cc1,-2%,?,.,.,.,.,
COc1c(O)c(=O)n2c3ccccc3c3ccnc1c32,-14%,?,-19%,-26%,.,.,Pol iota confirm=4.7*
CCn1c(=O)cc(OCC(=O)O)c2ccccc21,-11%,11%,4%,-9%,13%,.,
O=C(c1ccccc1)c1ccc(O)c(O)c1O,22µM*,28µM*,28µM*,8.9µM*,.,5.8µM*,
CCNC(=S)N/N=C1\C(=O)c2cccc3cccc1c23,-1%,12%,-5%,1%,-3%,.,
O=C1Nc2ccccc2C1=Nc1ccc(S(=O)(=O)Nc2nccs2)cc1,?,8.9µM*,20µM*,20µM*,7%,18µM*,
COc1ccc(Cn2c(=O)c3oc4ccccc4c3n(CC(=O)Nc3c(C)cccc3C)c2=O)cc1,2%,15%,.,-10%,3%,.,
O=c1c(OC2OC(CO)C(O)C(O)C2O)c(-c2ccc(O)c(O)c2)oc2cc(O)cc(O)c12 (centres undefined),18µM*,25µM*,-4%[11.6 µM],?,-19%,?,
SMILES,Pol kappa inh,POLI inh,WRN helicase inh,POLH inh,Pol beta inh,PGK validate,others
COc1ccc(OCC(=O)Nc2ccc3c(c2)nc(CCN2CCOCC2)n3C)cc1,-5%,15%,3%,-7%,21%,.,
Cc1ccc(NC(=O)CN2C(=O)S/C(=C\c3ccc(-c4cccc(C(=O)O)c4C)o3)C2=O)cc1C,89µM*,10µM*,?,8.9µM*,10µM*,4.1µM*,
CCCCn1c(N)c(-c2nc3ccccc3o2)c2c([N+](=O)[O-])nn(C)c(=O)c21,-11%,?,?,?,?,.,Pol iota confirm=42*
O=C(CCS(=O)(=O)c1ccc(Br)cc1)NCc1ccco1,-2%,26%,-16%,?,?,16µM*,
CN(C)/C=C1\C(=O)ON=C1c1ccccc1,-15%,35%,2%,-2%,15%,.,
COc1ccc(C(=O)C[n+]2cccc3cccc(O)c32)cc1,-6%,-3%,.,.,.,.,
CCc1ccc(C(=O)C[N+]2(C)CCOCC2)cc1,9%,34%,.,.,.,.,
COc1ccc(-c2nn(C)c3sc(C(=O)NCCN(C)C)cc23)cc1OC,?,18µM*,?,?,32µM*,.,Pol iota confirm=?
O=C(C[n+]1ccccc1)c1ccc(Cl)cc1,1%,-22%,3%,-4%,-14%,.,
C/C(=N/Nc1ccccc1C(=O)O)c1cccs1,-20%,-17%,-13%,-17%,33%,.,
O=Cc1cn(-c2ccccc2)nc1-c1cc2cc(O)ccc2oc1=O,?,22µM*,?,?,56µM*,.,Pol iota confirm=?
CCN(CC)c1ccc(/C=C/c2ccccn2)cc1,-22%,?,.,.,.,.,
N#C/C(=C\c1ccccc1OCc1ccc(C(=O)O)cc1)C(=O)Nc1ccc(O)cc1,-3%,?,-21%[57.1 µM],?,24%,.,
CC(C)(C)n1ncc2c(=O)n(Cc3cccc(C(F)(F)F)c3)cnc21,-15%,-20%,.,.,.,.,
COc1ccc(-c2ccc3oc(-c4ccc(OC)cc4)c(C#CCCO)c3c2)cc1,8%,35µM*,0%,45µM*,.,.,Pol iota confirm=38*
CCn1c(=O)sc2cc(NS(=O)(=O)c3ccc(F)c(C)c3)ccc21,-18%,30%,.,-17%,3%,.,
Cc1ccc(NC(=O)Cn2nnc(C(=O)NCCc3ccccc3)c2N)c(C)c1,-11%,?,0%,?,-3%,.,
Cc1ccc(NC(=O)Cn2cc(S(=O)(=O)Cc3cccc(Cl)c3)c3ccccc32)cc1C,-3%,16%,.,-22%,-2%,.,
